Screens as filed in PubChem BioAssay.
The list is not random: actives were taken first. Their share in the collection is about 4%.
CSC inhib = blocks cancer stem cells. cancer stem cell-like cells viability, luminescence. inhibition, % at 7.5 µM. 1.1% of 300,000 active. AID 2717; in the data active = inhibition above about 75%; tested in HMLE shEcad cells
Beta apoptosis = blocks beta cell apoptosis; INS-1E cytokine-induced death, ATP luminescence, 48 h; percent of positive-control rescue, neutral wells zero; protection from apoptosis, % (concentration not given with the values); 0.8% of 300,000 active; AID 435005;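 active = Every replicate reaches about 75%, or at least half do and their mean reaches it too, limit read from the data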;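 also: 0% = cytokine-treated negative control wells and 100% = positive control rescue; higher means more ATP so stronger rescue from cytokine killing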
Shn3 3UTR inh = Schnurri-3 reporter inhibition in Clone20 osteoblasts | inhibition, % at 12.5 µM | 0.52% of 360,000 active | Clone20 osteoblast Shn3 3'UTR firefly luciferase, 24 h;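 active = mean inhibition of at least 75% with every replicate also reaching 75%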;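 also: 0% = median of neutral control wells and 100% = pilot-screen positive control compound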
PAX8 reporter = inhibitors of PAX8 transcriptional activity in RMG-I cells; RMG-I TPO-luciferase reporter, SteadyGlo, 24 h; inhibition, % at 12.6 µM; 1.2% of 360,000 active; AID 652154;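 active = mean replicate inhibition at least 60% with every replicate also reaching 60%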;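 also: luciferase light reporting Pax8 driven TPO promoter activity; plate controls were median of neutral control wells for no effect and mitoxantrone controls for full effect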
Mdm2-MdmX inh = inhibitors of human Mdm2/MdmX interaction; O15151+Q00987; SaOS-2 split-luciferase Mdm2/MdmX complementation, luminescence; inhibition, % at 8 µM; 3% of 330,000 active;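 active = inhibition of at least 50% at 8 µM in the primary screen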
Target sequence (O15151 whole entry, looked up): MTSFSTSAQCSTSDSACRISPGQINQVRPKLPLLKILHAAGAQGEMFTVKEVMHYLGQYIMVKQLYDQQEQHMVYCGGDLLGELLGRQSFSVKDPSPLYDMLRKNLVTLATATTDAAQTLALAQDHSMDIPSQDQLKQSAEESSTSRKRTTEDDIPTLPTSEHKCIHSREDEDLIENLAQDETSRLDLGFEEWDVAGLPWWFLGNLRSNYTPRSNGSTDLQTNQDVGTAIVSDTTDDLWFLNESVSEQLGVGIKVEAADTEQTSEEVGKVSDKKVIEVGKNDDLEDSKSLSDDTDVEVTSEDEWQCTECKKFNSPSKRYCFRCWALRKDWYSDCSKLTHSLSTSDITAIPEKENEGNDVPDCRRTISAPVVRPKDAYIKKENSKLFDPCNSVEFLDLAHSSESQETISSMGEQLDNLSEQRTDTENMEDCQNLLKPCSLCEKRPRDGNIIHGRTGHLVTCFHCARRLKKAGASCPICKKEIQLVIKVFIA
Target sequence (Q00987 whole entry, looked up): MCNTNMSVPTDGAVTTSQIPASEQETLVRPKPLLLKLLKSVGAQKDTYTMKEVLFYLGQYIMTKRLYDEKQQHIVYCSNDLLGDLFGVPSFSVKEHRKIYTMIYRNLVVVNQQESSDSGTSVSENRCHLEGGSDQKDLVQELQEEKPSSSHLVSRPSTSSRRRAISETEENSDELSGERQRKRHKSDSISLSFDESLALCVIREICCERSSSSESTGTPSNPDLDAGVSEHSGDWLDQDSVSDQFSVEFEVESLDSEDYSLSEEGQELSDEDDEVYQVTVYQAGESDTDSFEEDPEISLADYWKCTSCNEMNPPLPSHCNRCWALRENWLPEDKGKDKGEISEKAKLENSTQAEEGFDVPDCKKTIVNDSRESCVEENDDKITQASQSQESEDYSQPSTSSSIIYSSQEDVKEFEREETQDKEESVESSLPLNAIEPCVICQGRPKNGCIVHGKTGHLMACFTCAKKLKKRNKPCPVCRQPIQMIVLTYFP
Gli-Sufu antag = antagonists of Gli-Sufu signaling; Sufu-KO-LIGHT fibroblasts, Gli luciferase reporter luminescence; inhibition, % at 5 µM; 0.74% of 340,000 active; AID 588413;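 active = inhibition above about 55%, limit read from the data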;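 also: 0% = DMSO-treated cells and 100% = wells with medium but no cells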
Gli-Sufu confirm = confirmation of Gli-SUFU pathway antagonists. shares compounds with Gli-Sufu antag. Sufu-KO-LIGHT cells, Gli luciferase reporter, luminescence. inhibition, % at 5 µM. 40% of 2,500 active. AID 602428;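 active = mean inhibition at 5 µM reaching about 45%, limit read from the data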;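 also: plate controls were DMSO-treated cells for no effect and wells lacking cells for full effect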
SufuKO cytotox = cytotoxic in Gli-SUFU antagonist counter-screen; shares compounds with Gli-Sufu antag; Sufu-KO-LIGHT cells cytotoxicity, ATP luminescence; cytotoxicity, % at 5 µM; 32% of 2,500 active; AID 651994;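 active = mean cytotoxicity at 5 µM above about 25%, limit read from the data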;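 also: cells exposed to compound overnight for roughly 16 to 18 hours; plate controls were DMSO wells with cells for no effect and medium without cells for full effect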
Wnt3a cs = inhibits Wnt3a reporter, counter-screen for Gli-SUFU antagonists. AID 651995. Wnt-LIGHT cells, Wnt3a-driven luciferase reporter, luminescence. shares compounds with Gli-Sufu antag. inhibition, % at 6.25 µM. 20% of 2,500 active;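 active = mean inhibition above about 25%, limit read from the data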
The depositor's hits bear a star; nt = no result shown.

SMILES	CSC inhib	Beta apoptosis	Shn3 3UTR inh	PAX8 reporter	Mdm2-MdmX inh	Gli-Sufu antag	Gli-Sufu confirm	SufuKO cytotox	Wnt3a cs
COc1ccc(C#Cc2cccc(-c3nc(C(=O)N4CCN(C)CC4)cc4c3[C@@H](CCO)N(S(=O)C(C)(C)C)C4)c2)cc1OC (stereo partly drawn)	nt	nt	nt	-25	nt	nt	nt	nt	nt
C[C@H]1CCCCO[C@H](CN(C)C(=O)Nc2ccc(C(F)(F)F)cc2)[C@@H](C)CN([C@@H](C)CO)C(=O)c2cc(NC(=O)C3CCCCC3)ccc2O1	nt	nt	nt	41	nt	nt	nt	nt	nt
Cc1cccc(OCc2nnc(SCC(=O)Nc3cccc(C(=O)N4CCOCC4)c3)o2)c1C	-9	-1	1	1	20	2	nt	nt	nt
CN1CCN(C(=O)C[C@@H]2CC[C@H](NC(=O)c3ccc4c(c3)OCO4)[C@@H](CO)O2)CC1	nt	nt	nt	-9	nt	nt	nt	nt	nt
COc1ccc(NS(=O)(=O)c2cccc(C(=O)NC3CCN(Cc4ccccc4)CC3)c2)cc1	16	14	42	29	33	57*	35	10	11
Cc1cc(C(=O)NC2CCCN(Cc3ccc(Cl)cc3)C2)n(C)n1 (stereo not drawn)	-6	3	6	4	22	57*	19	20	-3
Cc1ccc2oc(=O)c3cnn(CC(=O)NC4CCCCC4C)c3c2c1 (stereo not drawn)	-1	nt	12	4	1	99*	20	11	1
C[C@@H]1CN([C@@H](C)CO)C(=O)c2cc(NC(=O)Nc3ccc(F)cc3)ccc2O[C@@H](C)CCCCO[C@H]1CN(C)Cc1ccncc1	nt	nt	nt	-10	nt	nt	nt	nt	nt
O=C(Nc1ccc(Cl)cc1)Nc1nnc(SCc2ccc(Cl)cc2)s1	16	-1	-4	-4	24	3	nt	nt	nt
C[C@@H]1CN([C@H](C)CO)C(=O)c2cccc(NS(=O)(=O)c3ccc(F)cc3)c2O[C@H]1CN(C)Cc1ccc(-c2ccccc2)cc1	nt	nt	nt	-40	nt	nt	nt	nt	nt
Cc1cccc(S(=O)(=O)N2CC[C@@H]3[C@@H](CO)N(C)c4ccc(-c5ccccc5F)cc4[C@@H]32)c1	nt	nt	nt	3	nt	nt	nt	nt	nt
COc1ccc(C(=O)CSc2nc3ccccc3n2CC(=O)c2ccccc2)cc1	-4	-1	4	nt	-27	7	nt	nt	nt
CCOC(=O)c1ccc(NC(=S)N(CCCN2CCN(C)CC2)Cc2cccs2)cc1	10	-6	21	4	-19	60*	10	27*	-19
O=C(Cc1ccc(Cl)cc1Cl)Nc1ccncc1	9	1	84	27	13	51	43	16	22
CCCC(C)C(=O)Nc1ccccc1C(=O)OCC (stereo not drawn)	-9	2	5	nt	9	100*	1	20	-7
O=C([C@H]1[C@H](CO)[C@H]2Cn3c(cccc3=O)[C@H]2N1CC1CCCCC1)N1CCOCC1	nt	nt	nt	-29	nt	nt	nt	nt	nt
CCN(Cc1ccccc1)S(=O)(=O)c1ccc(C(=O)N(CCCN(C)C)c2nc3c(F)cccc3s2)cc1	2	0	7	15	17	31	nt	nt	nt
CC(C)(C)OC(=O)NCCCCCNC(=O)c1nc[nH]c1C(=O)NCCCCCNC(=O)OC(C)(C)C	nt	-2	44	41	29	55*	30	2	-26
COc1cc(C(C#N)N2CCOCC2)ccc1O (stereo not drawn)	-15	-13	-9	-11	13	55*	21	9	3
COc1ccc(CCNC(=O)CCNC(=O)c2ccco2)cc1	-5	-7	-18	6	17	72*	14	28*	-3
O=S(=O)(NCc1ccncc1)c1ccc(S(=O)(=O)NCC2CCCO2)cc1 (stereo not drawn)	140*	21	68	nt	-10	53	42	13	26*
COc1ccc(N2CCN(C3CC(=O)N(C)C3=O)CC2)cc1 (stereo not drawn)	-8	-3	-15	nt	-4	67*	25	1	9
C[C@@H]1CN([C@H](C)CO)C(=O)Cc2cc(NC(=O)CCCCCC(=O)Nc3ccccc3N)ccc2O[C@H]1CN(C)Cc1ccc(Oc2ccccc2)cc1	nt	nt	nt	-18	nt	nt	nt	nt	nt
CO[C@@H]1CN(C)C(=O)c2cc(NC(C)=O)ccc2OC[C@@H](C)N(C(=O)C2CCC2)C[C@@H]1C	nt	nt	nt	-13	nt	nt	nt	nt	nt
COc1ccc2[nH]c(=O)c(CN(C(=O)c3cccnc3)c3ccc(C)cc3)cc2c1	-7	-1	3	nt	19	83*	17	5	-7
SMILES	CSC inhib	Beta apoptosis	Shn3 3UTR inh	PAX8 reporter	Mdm2-MdmX inh	Gli-Sufu antag	Gli-Sufu confirm	SufuKO cytotox	Wnt3a cs
CO[C@H]1CN(C)C(=O)c2ccc(NC(=O)NC(C)C)cc2OC[C@@H](C)N(C(=O)CC2CC2)C[C@@H]1C	nt	nt	nt	-29	nt	nt	nt	nt	nt
CCn1c(/C=C/N(C(C)=O)c2ccccc2)[n+](CC)c2ccc(Cl)cc21	6	-4	12	46	-1	24	nt	nt	nt
COc1ccc2cc(C(=O)N3CCN(c4ccccc4OC)CC3)[nH]c2c1	-10	-10	17	1	9	57*	31	3	-4
CCC(=O)N[C@H]1CC[C@@H](CC(=O)NCC2CCCCC2)O[C@@H]1CO	nt	nt	nt	-8	nt	nt	nt	nt	nt
c1ccc(CC2CCN(c3ncnc4sccc34)CC2)cc1	nt	nt	90*	26	nt	66*	70*	33*	35*
CN1c2ccc(-c3cccc(C#N)c3)cc2[C@@H]2[C@@H](CCN2C(=O)NC2CCCC2)[C@@H]1CO	nt	nt	nt	31	nt	nt	nt	nt	nt
Cc1ccc(S(=O)(=O)Nc2ccc3c(c2)CC(=O)N([C@H](C)CO)C[C@H](C)[C@H](CN(C)Cc2ccc(Cl)c(Cl)c2)O3)cc1	nt	nt	nt	7	nt	nt	nt	nt	nt
COc1ccc(S(=O)(=O)N(C)C[C@H]2OCCCC[C@@H](C)Oc3ccc(NC(=O)Nc4c(C)noc4C)cc3C(=O)N([C@H](C)CO)C[C@@H]2C)cc1	nt	nt	nt	-5	nt	nt	nt	nt	nt
CCCCC(=O)Nc1cc([N+](=O)[O-])ccc1Cl	-17	-1	12	-2	-11	92*	14	11	33*
O=C(OCC12CC3CC(CC(C3)C1)C2)c1ccc(NCc2cc(O)ccc2O)cc1	nt	nt	98*	52	nt	78*	68*	38*	66*
Cc1ccc(-n2cccc2C(=O)NS(=O)(=O)c2ccc(C)cc2)cc1	-7	1	13	-12	4	-1	nt	nt	nt
COCCOc1nc2c(c(=O)n(C)c(=O)n2C)n1Cc1cccc(OC)c1	22	nt	87*	nt	3	52	44	21	23
Cc1ccc(S(=O)(=O)Nc2ccc3c(c2)C(=O)N([C@@H](C)CO)C[C@@H](C)[C@H](CN(C)C(=O)NC(C)C)OCCCC[C@@H](C)O3)cc1	nt	nt	nt	11	nt	nt	nt	nt	nt
